In all, about 16,000 sequences were measured (“rpm ratio (pull-down/input)”: median about 0.5, highest 2% from about 5.5 on). The sample holds the highest values, similar sequences and a random draw of the others, so the mix is not that of the screen.

This note sets out measurements from paper PMC12820563, “FoxP3 forms a head-to-head dimer in vivo and stabilizes its multimerization on adjacent microsatellites”.

The experiment concerns the target T1, MBP-FoxP3dN (Mus musculus, UniProt Q99JB6 188-423).
T1 sequence: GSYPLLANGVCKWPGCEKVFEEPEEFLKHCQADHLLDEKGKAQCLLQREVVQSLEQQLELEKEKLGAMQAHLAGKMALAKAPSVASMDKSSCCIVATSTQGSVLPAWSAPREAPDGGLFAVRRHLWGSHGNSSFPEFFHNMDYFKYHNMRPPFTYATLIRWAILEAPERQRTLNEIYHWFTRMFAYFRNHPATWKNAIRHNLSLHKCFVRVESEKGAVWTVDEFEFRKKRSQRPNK
Briefly: PD-seq (MBP pull-down with sequencing); 20 mM Tris-HCl pH 7.5, 100 mM NaCl, 1.5 mM MgCl2, 0.4 uM protein, 0.1 uM dsDNA library, 30 min, room temperature, amylose pull-down; high values mean tight binding. Conditions: protein: recombinant; tags: His6-MBP; chain copies: 2; dsDNA, one strand shown. In outline: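 In Tris pH 7.5 buffer with NaCl and MgCl2, 0.4 µM His6-MBP-tagged mouse FoxP3 or FoxP1 fragment lacking the N-terminus, from E. coli, met 0.1 µM Klenow-filled double-stranded degenerate DNA library for 30 min at room temperature. Three washes on amylose resin followed capture of the complexes, then proteinase K release of DNA, PCR barcoding and Illumina sequencing. Binding is taken as pooled-replicate reads-per-million enrichment of pull-down relative to input.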
As for “GATGATTGTTCTCCCAGCTGATGAATTAAGCGCCTCGAGTAAACAAATTTTCCTAATCTTTCTGTTCAAGCGCCATCTAC”, the binding signal is 1.4 RPM ratio (pull-down/input). On to “GATGATTGTTCTCCCAGCTGATGAATTCTGTGTTTCGAGTAAACAAATTTTCCTAATCTTTCTGTTCAAGCGCCATCTAC”, for which the binding signal is 3.31 RPM ratio (pull-down/input). Then “GATGATTGTTCTCCCAGCTGATGAATTACTATCGTCGAGTAAACAAATTTTCCTAATCTTTCTGTTCAAGCGCCATCTAC”, with 0.509 RPM ratio (pull-down/input); and “GATGATTGTTCTCCCAGCTGATGAATTTATTTACTCGAGTAAACAAATTTTCCTAATCTTTCTGTTCAAGCGCCATCTAC”, with 6.74 RPM ratio (pull-down/input). As for “GATGATTGTTCTCCCAGCTGATGAATTCGGTCATTCGAGTAAACAAATTTTCCTAATCTTTCTGTTCAAGCGCCATCTAC”, the binding signal is 0.728 RPM ratio (pull-down/input). In the case of “GATGATTGTTCTCCCAGCTGATGAATTCATGATGTCGAGTAAACAAATTTTCCTAATCTTTCTGTTCAAGCGCCATCTAC”, the binding signal was 0.987 RPM ratio (pull-down/input). Then “GATGATTGTTCTCCCAGCTGATGAATTAGTTGTCTCGAGTAAACAAATTTTCCTAATCTTTCTGTTCAAGCGCCATCTAC”, with 5.87 RPM ratio (pull-down/input); and “GATGATTGTTCTCCCAGCTGATGAATTGCGCCTGTCGAGTAAACAAATTTTCCTAATCTTTCTGTTCAAGCGCCATCTAC”, with 6.14 RPM ratio (pull-down/input); and “GATGATTGTTCTCCCAGCTGATGAATTGTCCCGCTCGAGTAAACAAATTTTCCTAATCTTTCTGTTCAAGCGCCATCTAC”, with 0.272 RPM ratio (pull-down/input). For the sequence “GATGATTGTTCTCCCAGCTGATGAATTGTGCGTTTCGAGTAAACAAATTTTCCTAATCTTTCTGTTCAAGCGCCATCTAC”, the binding signal was 5.5 RPM ratio (pull-down/input). In the case of “GATGATTGTTCTCCCAGCTGATGAATTCTCTCCATCGAGTAAACAAATTTTCCTAATCTTTCTGTTCAAGCGCCATCTAC”, the binding signal is 0.223 RPM ratio (pull-down/input). As for “GATGATTGTTCTCCCAGCTGATGAATTGTATATATCGAGTAAACAAATTTTCCTAATCTTTCTGTTCAAGCGCCATCTAC”, the binding signal was 3.21 RPM ratio (pull-down/input). Consider “GATGATTGTTCTCCCAGCTGATGAATTAGTTAGGTCGAGTAAACAAATTTTCCTAATCTTTCTGTTCAAGCGCCATCTAC”, for which the binding signal was 1.51 RPM ratio (pull-down/input). The value for “GATGATTGTTCTCCCAGCTGATGAATTCCTGAATTCGAGTAAACAAATTTTCCTAATCTTTCTGTTCAAGCGCCATCTAC” was 0.481 RPM ratio (pull-down/input). Then “GATGATTGTTCTCCCAGCTGATGAATTTGTTAGTTCGAGTAAACAAATTTTCCTAATCTTTCTGTTCAAGCGCCATCTAC”, with 7.44 RPM ratio (pull-down/input); and “GATGATTGTTCTCCCAGCTGATGAATTGTGTGTGTCGAGTAAACAAATTTTCCTAATCTTTCTGTTCAAGCGCCATCTAC”, with 5.21 RPM ratio (pull-down/input); and “GATGATTGTTCTCCCAGCTGATGAATTATTTTTGTCGAGTAAACAAATTTTCCTAATCTTTCTGTTCAAGCGCCATCTAC”, with 0.947 RPM ratio (pull-down/input). The value for “GATGATTGTTCTCCCAGCTGATGAATTGGTGTGGTCGAGTAAACAAATTTTCCTAATCTTTCTGTTCAAGCGCCATCTAC” was 1.32 RPM ratio (pull-down/input); that for “GATGATTGTTCTCCCAGCTGATGAATTCCCATTTTCGAGTAAACAAATTTTCCTAATCTTTCTGTTCAAGCGCCATCTAC” was 0.336 RPM ratio (pull-down/input); that for “GATGATTGTTCTCCCAGCTGATGAATTTGCGAATTCGAGTAAACAAATTTTCCTAATCTTTCTGTTCAAGCGCCATCTAC” was 1.18 RPM ratio (pull-down/input).

With “GATGATTGTTCTCCCAGCTGATGAATTTTGTACGTCGAGTAAACAAATTTTCCTAATCTTTCTGTTCAAGCGCCATCTAC”, the binding signal was 1.18 RPM ratio (pull-down/input).

In the case of “GATGATTGTTCTCCCAGCTGATGAATTCTTTGTGTCGAGTAAACAAATTTTCCTAATCTTTCTGTTCAAGCGCCATCTAC”, the binding signal was 0.573 RPM ratio (pull-down/input). The value for “GATGATTGTTCTCCCAGCTGATGAATTGGGTGAGTCGAGTAAACAAATTTTCCTAATCTTTCTGTTCAAGCGCCATCTAC” was 0.443 RPM ratio (pull-down/input). Then “GATGATTGTTCTCCCAGCTGATGAATTTGCTTGCTCGAGTAAACAAATTTTCCTAATCTTTCTGTTCAAGCGCCATCTAC”, with 6.22 RPM ratio (pull-down/input).

For the sequence “GATGATTGTTCTCCCAGCTGATGAATTGGAACTCTCGAGTAAACAAATTTTCCTAATCTTTCTGTTCAAGCGCCATCTAC”, the binding signal is 0.343 RPM ratio (pull-down/input).

Regarding “GATGATTGTTCTCCCAGCTGATGAATTGATCTAATCGAGTAAACAAATTTTCCTAATCTTTCTGTTCAAGCGCCATCTAC”, the binding signal was 0.356 RPM ratio (pull-down/input). For “GATGATTGTTCTCCCAGCTGATGAATTATGCTTGTCGAGTAAACAAATTTTCCTAATCTTTCTGTTCAAGCGCCATCTAC”, the binding signal was 4.71 RPM ratio (pull-down/input). For the sequence “GATGATTGTTCTCCCAGCTGATGAATTGTCCGAATCGAGTAAACAAATTTTCCTAATCTTTCTGTTCAAGCGCCATCTAC”, the binding signal is 0.272 RPM ratio (pull-down/input). Consider “GATGATTGTTCTCCCAGCTGATGAATTGCTTTGCTCGAGTAAACAAATTTTCCTAATCTTTCTGTTCAAGCGCCATCTAC”, for which the binding signal was 1.22 RPM ratio (pull-down/input).

In the case of “GATGATTGTTCTCCCAGCTGATGAATTGTGTATTTCGAGTAAACAAATTTTCCTAATCTTTCTGTTCAAGCGCCATCTAC”, the binding signal was 5.82 RPM ratio (pull-down/input). With “GATGATTGTTCTCCCAGCTGATGAATTTCGCATTTCGAGTAAACAAATTTTCCTAATCTTTCTGTTCAAGCGCCATCTAC”, the binding signal was 6.94 RPM ratio (pull-down/input). As for “GATGATTGTTCTCCCAGCTGATGAATTAGTCCGTTCGAGTAAACAAATTTTCCTAATCTTTCTGTTCAAGCGCCATCTAC”, the binding signal is 0.434 RPM ratio (pull-down/input).
